Dicer processing = inhibitors of Dicer pre-microRNA processing, primary screen, biochemical, cat-ELCCA, chemiluminescence; Endoribonuclease Dicer (Homo sapiens), Q9UPY3; cat-ELCCA pre-miR-21 Dicer processing; hits give high values; z-score at 25 µM; hit rate 6% among 47,000; AID 1347074, 2019; in the data active = z-score above about 3, passing the limit was not always enough;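 also: plate controls were vehicle for no effect and no enzyme for full effect; higher signal means more uncleaved substrate so more Dicer inhibition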
Target sequence (Q9UPY3 whole entry, looked up): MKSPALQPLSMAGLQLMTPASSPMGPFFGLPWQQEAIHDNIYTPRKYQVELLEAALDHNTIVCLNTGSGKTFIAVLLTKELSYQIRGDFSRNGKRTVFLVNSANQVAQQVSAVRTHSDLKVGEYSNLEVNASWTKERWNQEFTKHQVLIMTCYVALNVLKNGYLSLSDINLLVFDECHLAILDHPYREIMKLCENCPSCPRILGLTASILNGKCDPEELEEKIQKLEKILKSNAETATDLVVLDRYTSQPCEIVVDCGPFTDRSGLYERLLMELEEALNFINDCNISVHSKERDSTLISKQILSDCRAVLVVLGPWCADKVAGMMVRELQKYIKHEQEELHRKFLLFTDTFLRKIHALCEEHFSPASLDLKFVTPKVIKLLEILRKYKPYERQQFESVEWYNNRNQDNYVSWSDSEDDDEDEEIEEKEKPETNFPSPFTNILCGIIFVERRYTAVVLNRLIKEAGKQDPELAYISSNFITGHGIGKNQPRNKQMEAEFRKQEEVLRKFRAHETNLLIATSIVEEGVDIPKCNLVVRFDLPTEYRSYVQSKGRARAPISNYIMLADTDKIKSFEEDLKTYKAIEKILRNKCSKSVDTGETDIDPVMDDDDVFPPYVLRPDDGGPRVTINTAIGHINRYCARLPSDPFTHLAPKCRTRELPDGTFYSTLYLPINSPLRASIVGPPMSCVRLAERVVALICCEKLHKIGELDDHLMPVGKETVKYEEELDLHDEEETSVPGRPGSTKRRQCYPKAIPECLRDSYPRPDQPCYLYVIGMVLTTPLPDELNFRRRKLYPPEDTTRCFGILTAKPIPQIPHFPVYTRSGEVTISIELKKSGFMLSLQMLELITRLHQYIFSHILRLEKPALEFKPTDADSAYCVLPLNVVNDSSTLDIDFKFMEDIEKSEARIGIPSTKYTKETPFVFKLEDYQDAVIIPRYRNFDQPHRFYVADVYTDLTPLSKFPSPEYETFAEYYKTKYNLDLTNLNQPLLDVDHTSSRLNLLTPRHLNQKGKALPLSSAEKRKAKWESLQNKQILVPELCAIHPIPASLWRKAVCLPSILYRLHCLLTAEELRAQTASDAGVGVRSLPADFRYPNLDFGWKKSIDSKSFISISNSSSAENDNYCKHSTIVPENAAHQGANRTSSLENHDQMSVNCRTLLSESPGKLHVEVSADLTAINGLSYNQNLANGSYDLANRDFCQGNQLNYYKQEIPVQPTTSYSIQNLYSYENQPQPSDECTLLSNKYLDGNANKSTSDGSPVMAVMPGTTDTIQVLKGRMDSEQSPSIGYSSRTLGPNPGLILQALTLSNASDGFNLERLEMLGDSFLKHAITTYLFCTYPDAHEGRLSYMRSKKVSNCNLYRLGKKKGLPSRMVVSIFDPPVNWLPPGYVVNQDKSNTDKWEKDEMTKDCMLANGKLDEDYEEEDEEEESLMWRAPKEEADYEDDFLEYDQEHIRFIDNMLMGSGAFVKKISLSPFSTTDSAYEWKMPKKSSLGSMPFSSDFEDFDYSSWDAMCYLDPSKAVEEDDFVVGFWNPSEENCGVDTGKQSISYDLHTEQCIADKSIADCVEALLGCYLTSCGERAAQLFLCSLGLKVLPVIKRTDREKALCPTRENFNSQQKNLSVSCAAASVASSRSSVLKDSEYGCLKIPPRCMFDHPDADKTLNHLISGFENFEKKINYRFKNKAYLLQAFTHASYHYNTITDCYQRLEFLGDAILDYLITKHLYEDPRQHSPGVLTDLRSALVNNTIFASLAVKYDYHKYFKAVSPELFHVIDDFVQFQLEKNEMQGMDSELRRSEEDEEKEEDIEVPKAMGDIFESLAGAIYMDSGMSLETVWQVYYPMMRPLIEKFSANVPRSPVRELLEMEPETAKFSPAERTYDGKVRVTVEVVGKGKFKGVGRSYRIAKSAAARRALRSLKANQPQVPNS
Active calls of the source: *. The sample as a whole holds a higher share of hits than the screen did.

For O=C(CSc1n[nH]c(-c2ccncc2)n1)c1ccc(Cl)cc1 the results were Dicer processing -0.35.
Screening O=[N+]([O-])c1c(Nc2ccc(Cl)cc2)ncnc1Nc1ccc(Cl)cc1 returned Dicer processing 3.47*.
Cc1[nH]c2ccccc2c1Cc1n[nH]c(=S)o1 was read as Dicer processing 1.03.
`COc1ccc(OC)c(C2SCCN2S(=O)(=O)c2ccccc2)c1` (centres undefined) gave Dicer processing 2.22.
Cc1nn(-c2ccccc2)c2nc(-c3cccnc3)cc(C(F)(F)F)c12 was read as Dicer processing 0.1.
Cc1ccc(S(=O)(=O)/N=S(\C)c2ccccc2)cc1 (centres undefined) was read as Dicer processing -0.1.
`Cn1c(=O)c2c(ncn2CC(=O)NCc2ccc3c(c2)OCO3)n(C)c1=O` gave Dicer processing 6.56*.
CCCc1cc(=O)[nH]c(SCc2ccc(Cl)cc2Cl)n1 was read as Dicer processing -3.82.
CCSCCOC(=O)C1=C(C)NC2=C(C(=O)CCC2)C1c1ccc(OC)c(OC)c1 (centres undefined) was read as Dicer processing 4.84*.
O=S(=O)(Cc1ccccc1)c1ccc(Cl)cc1 was read as Dicer processing 0.84.
CCOC(=O)c1c(C)[nH]c2ccc(O)cc12 was read as Dicer processing -0.52.
Screening S=C(Nc1ccc(Cl)cc1)SCc1c(Cl)cccc1Cl returned Dicer processing 0.19.
Cc1cccc(C)c1OCC(O)Cn1cnc2ccccc21 (centres undefined) was read as Dicer processing 0.99.
`COc1cc2c3c(c1OC)C1(C=CC(=O)C=C1)CC3N(C)CC2` (centres undefined) gave Dicer processing 0.46.
`CCOC(=O)c1sc(S(C)(=O)=O)c2c1CC(C)(C)C/C2=N/O` gave Dicer processing -3.31.
`CC(C)(C)c1cc2nc(C(F)(F)F)cc(N3CCN(C(=O)c4ccc(Cl)cc4)CC3)n2n1` gave Dicer processing 0.02.
For NS(=O)(=O)c1ccc(Sc2nc3ccccc3s2)c([N+](=O)[O-])c1 the results were Dicer processing -0.77.
For Cc1oc2c(F)c(F)c(F)c(F)c2c1C(=O)Nc1ccc(Cl)cc1 the results were Dicer processing 0.56.
Screening CCCCCNc1nc(CC)c2c(c1C#N)CC(C)(C)OC2 returned Dicer processing -0.44.
For CCOC(=O)/C=C(\C)NN=C(c1ccccc1)c1ccccc1 the results were Dicer processing -0.98.
`CC(N)(Cc1ccc(O)cc1)C(=O)O` (centres undefined) gave Dicer processing 1.63.
CC1=C(C(=O)Nc2cccc(C)n2)C(c2cccs2)C2=C(CC(C)(C)CC2=O)N1 (centres undefined) was read as Dicer processing 2.01.
For COC(=O)CCc1ccc(OCC(O)CNC(C)C)cc1 (centres undefined) the results were Dicer processing 0.11.
CCCOC(=O)C1C2C=CC3(CN(c4ccccc4Cl)C(=O)C13)O2 (centres undefined) was read as Dicer processing 0.64.
Screening O=C1Sc2ccc(S(=O)(=O)Nc3ccc(F)cc3)c3cccc1c23 returned Dicer processing 3.51*.
Screening O=S(=O)(c1ccccc1)n1ccc(-c2cnc3cc(Cl)c(Cl)cc3n2)c1 returned Dicer processing 0.74.
`Cc1ccc(CSc2nc(C)cc(=O)[nH]2)cc1` gave Dicer processing -1.65.
`CCSCCOC(=O)C1=C(C)NC2=C(C(=O)CCC2)C1c1ccc(C(=O)OC)cc1` (centres undefined) gave Dicer processing 0.4.
`Cc1c(N2C(=O)c3cccc4cccc(c34)C2=O)c(=O)n(-c2ccccc2)n1C` gave Dicer processing 4.37*.
For Cc1ccc(O)c(C2=NN3C(C2)c2ccccc2OC3c2ccsc2)c1 (centres undefined) the results were Dicer processing 2.89.
Screening COc1ccc(-c2cc(C(F)(F)F)n3nccc3n2)cc1 returned Dicer processing -1.75.
Screening O=S(=O)(Nc1cc(NS(=O)(=O)c2ccc(F)cc2F)cc(C(F)(F)F)c1)c1ccc(F)cc1F returned Dicer processing 1.45.
Cc1ccc2nc(-c3ccc(N)cc3)[nH]c2c1 was read as Dicer processing 4*.
For CCC(=O)Nc1nonc1-c1nc2ccccc2n1CCC(C)C the results were Dicer processing -2.54.
Screening Nc1ccc(-c2nc3c(ccc4ccccc43)[nH]2)cc1 returned Dicer processing 23*.
Screening O=S(=O)(Nc1nc(-c2ccc(Cl)cc2Cl)cs1)c1ccc(Cl)cc1 returned Dicer processing 10.4.
`O=C(CO/N=C/c1ccc(Cl)cc1Cl)NNC(=S)Nc1cc(Cl)ccc1Cl` gave Dicer processing 5.62*.
`COC(=O)C1=C(C)Nc2c(c(=O)n(C)c(=O)n2C)C1c1ccc(Br)cc1` (centres undefined) gave Dicer processing 3.4*.
For O=C(NCc1ccco1)C1CC(c2ccc(Cl)cc2)=NO1 (centres undefined) the results were Dicer processing 1.56.
For Nc1nnc(SCC(=O)c2ccc(Cl)cc2)s1 the results were Dicer processing 0.51.
For CC(C)OC(=O)c1cc2ccccc2c(=O)s1 the results were Dicer processing -0.39.
COc1ccc(-c2c3c([nH]c(=S)c2C#N)CCC3)cc1 was read as Dicer processing -0.54.
Screening Clc1ccc(OCc2nnc3c4cnn(Cc5ccccc5)c4ncn23)cc1 returned Dicer processing -0.14.
For CCC12CN3CC(CC)(CN(C1)C3c1ccc(O)cc1)C2=O (centres undefined) the results were Dicer processing -0.36.
`COC(=O)c1c(NC(=O)c2cc(OC)cc(OC)c2)sc2c1CCC2` gave Dicer processing 0.77.
Screening O=C(Nc1ccc(Br)cc1)c1cc2n(n1)C(C(F)(F)F)CC(c1cccs1)N2 (centres undefined) returned Dicer processing 0.96.
Nc1ccc(-c2nc3ccc(-c4nc5ccc(N)cc5[nH]4)cc3[nH]2)cc1 was read as Dicer processing 2.15.
Screening Cc1cccc(C)c1NC(=O)n1nccc1-c1c(-c2ccc(Cl)cc2)noc1C returned Dicer processing -0.25.
Fc1cccc(Cl)c1Cn1nnc(-c2cc(C(F)(F)F)cc(C(F)(F)F)c2)n1 was read as Dicer processing 0.81.
`Cc1ccc(Sc2nc(C)nc(C)c2Oc2ccc(Cl)cc2Cl)cc1` gave Dicer processing -0.66.
CN(C)/C=C1\SCc2ccccc2C1=O was read as Dicer processing -1.46.
For Cc1cc(C)n(CC(=O)n2c3ccccc3c3ccccc32)n1 the results were Dicer processing 1.23.
`O=C(CN1C(=O)c2ccccc2S1(=O)=O)Nc1cccc(C(F)(F)F)c1` gave Dicer processing -0.13.
For O=C(Nc1ccc(S(=O)(=O)Nc2ncccn2)cc1)c1cc2ccccc2o1 the results were Dicer processing 0.46.
For O=C(NN1CC(=O)N(c2cc(Cl)cc(Cl)c2)CC1=O)c1cccs1 the results were Dicer processing -0.11.
`C[C@]12CC[C@H]3C(=CCc4cc(O)ccc43)[C@@H]1CCC2=O` gave Dicer processing -0.82.
Screening CSc1nc(C)nc(-c2ccccc2)c1C#N returned Dicer processing -1.8.
Screening CNC[C@H](O)c1cccc(O)c1 returned Dicer processing -0.43.
For Cc1ccc2oc(-c3ccccc3)cc(=O)c2c1 the results were Dicer processing 4.71*.
`Cc1ccc2c(c1)CCCN2C(=O)CC(=O)N1CCCc2cc(C)ccc21` gave Dicer processing -1.16.
Nc1c(NCc2ccccc2)c(=O)c1=O was read as Dicer processing 3.34*.

Screens as filed in PubChem.
